# In PubChem BioAssay (NCI):
# Compounds without any hit were thinned out: in the full panel of roughly 79,000, 15% have a hit. Unmarked numbers belong to inactive results. Activity calls are given as the source filed them. Cut-off read from the data, not from the text of the source: active = growth inhibition above about 70%; inactive = the rest.
# Columns and labels:
# [1] = NCI Yeast Anticancer Drug Screen. Data for the wt1 strain (AID 149);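 note: 0% = growth of vehicle-treated wt1 cultures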; conditions: S. cerevisiae wt1 strain (SPY 50644) growth inhibition, active compounds read high
# Outline: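 Measured: growth of wt1 yeast under compound versus vehicle treatment, reported as inhibition.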
# [2] = NCI Yeast Anticancer Drug Screen. Data for the rad50EPP+ strain (AID 151);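 note: 0% = growth of vehicle-treated control cultures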; conditions: S. cerevisiae rad50 mutant strain, active compounds read high
# Outline: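 In this screen, rad50EPP+ yeast were exposed to compounds. Growth inhibition was scored against vehicle-treated controls.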
# [3] = NCI Yeast Anticancer Drug Screen. Data for the mgt1 strain (AID 153); conditions: S. cerevisiae mgt1 mutant growth inhibition, active compounds read high
# Outline: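 mgt1 strain exposed; growth vs vehicle control recorded as inhibition.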
# [4] = NCI Yeast Anticancer Drug Screen. Data for the rad50 strain (AID 155);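 note: 0% = growth of vehicle-only cultures of the same strain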; conditions: S. cerevisiae rad50 strain growth inhibition, active compounds read high
# Outline: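 Growth of the mutant yeast was measured after compound exposure and referenced to vehicle-treated cultures.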
# [5] = NCI Yeast Anticancer Drug Screen. Data for the mec2-1 strain (AID 157); conditions: S. cerevisiae mec2-1 strain, active compounds read high
# Outline: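 Vehicle-treated cultures served as reference for growth inhibition of compound-exposed mec2-1 yeast.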
# [6] = NCI Yeast Anticancer Drug Screen. Data for the rad14 strain (AID 159);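 note: 0% = growth of vehicle-treated control cultures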; conditions: S. cerevisiae rad14 strain growth inhibition, active compounds read high
# Outline: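 Here, inhibition of yeast growth was measured after compound exposure, using a strain with a genetic defect in DNA damage repair and vehicle-treated cultures as the reference.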
# [7] = NCI Yeast Anticancer Drug Screen. Data for the sgs1 mgt1 strain (AID 161);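 note: 0% = growth of cultures given vehicle only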; conditions: S. cerevisiae sgs1 mgt1 strain, active compounds read high
# Outline: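 Mutant yeast exposed to compound; growth scored against vehicle-only wells.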
# [8] = NCI Yeast Anticancer Drug Screen. Data for the CLN2oe strain (AID 163);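 note: 0% = growth of vehicle-only control cultures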; conditions: S. cerevisiae CLN2oe strain, active compounds read high
# Outline: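 Inhibition relative to vehicle-treated yeast is reported. Cells: strain with genetic alteration in cell-cycle control, grown with compound.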
# [9] = NCI Yeast Anticancer Drug Screen. Data for the cln2 rad14 strain (AID 165);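 note: 0% = growth equal to vehicle treated cultures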; conditions: S. cerevisiae cln2 rad14 strain, active compounds read high
# Outline: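 Each compound was tested on cln2 rad14 yeast. Inhibition of growth was calculated against vehicle-exposed controls.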
# [10] = NCI Yeast Anticancer Drug Screen. Data for the bub3 strain (AID 167); conditions: S. cerevisiae bub3 mutant strain, active compounds read high
# Outline: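 Whole-cell yeast assay. The mutant strain was incubated with compounds, and growth inhibition was determined by comparison with vehicle-treated cells.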
# [11] = NCI Yeast Anticancer Drug Screen. Data for the wt2 strain (AID 169);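 note: 0% = growth of vehicle-treated yeast cultures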; conditions: S. cerevisiae wt2 strain growth inhibition, active compounds read high
# Outline: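 Inhibition of yeast growth was determined after compound treatment, normalised to controls receiving only vehicle.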
# [12] = NCI Yeast Anticancer Drug Screen. Data for the mlh1 strain (AID 171);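 note: 0% = growth of vehicle-treated control cultures of the same strain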; conditions: S. cerevisiae mlh1 strain growth inhibition, active compounds read high
# Outline: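 Vehicle-normalised growth inhibition of a repair- or checkpoint-altered yeast strain following compound treatment.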
# [13] = NCI Yeast Anticancer Drug Screen. Data for the sgs1 strain (AID 173);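 note: 0% = growth of vehicle-only control cultures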; conditions: S. cerevisiae sgs1 mutant, active compounds read high
# Outline: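 Screen format: yeast with repair or checkpoint alterations, compound exposure, growth read relative to vehicle.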
# [14] = NCI Yeast Anticancer Drug Screen. Data for the mlh1 rad18 strain (AID 175); conditions: S. cerevisiae mlh1 rad18 strain growth inhibition, active compounds read high
# Outline: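 Vehicle-treated cultures served as the reference for growth inhibition in a yeast strain carrying DNA damage repair alterations exposed to each compound.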
# [15] = NCI Yeast Anticancer Drug Screen. Data for the rad18 strain (AID 177); conditions: S. cerevisiae rad18 mutant growth inhibition, active compounds read high
# Outline: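 Test articles were incubated with altered yeast defective in DNA damage repair. Results are given as inhibition of growth versus vehicle.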
# [16] = at 5.0 µM (retest, dose inferred, filed as 0.5)
# [17] = at 50.0 µM (retest, dose inferred, filed as 5.0)
smiles,measurement,setting,value
C=Cc1c(C)c(O)cc2c1-c1ccc(O)c(C)c1CC2,growth inhibition,[1]; at 1.2 µM,-8%
same,growth inhibition,[1]; at 3.7 µM,-4%
same,growth inhibition,[1]; at 11.0 µM,-11%
same,growth inhibition,[1]; at 33.0 µM,98% (active)
same,growth inhibition,[1]; at 100.0 µM,98% (active)
same,growth inhibition,[2]; at 1.2 µM,1%
same,growth inhibition,[2]; at 3.7 µM,24%
same,growth inhibition,[2]; at 11.0 µM,16%
same,growth inhibition,[2]; at 33.0 µM,40%
same,growth inhibition,[2]; at 100.0 µM,98% (active)
same,growth inhibition,[3]; at 1.2 µM,-18%
same,growth inhibition,[3]; at 3.7 µM,-1%
same,growth inhibition,[3]; at 11.0 µM,-3%
same,growth inhibition,[3]; at 33.0 µM,98% (active)
same,growth inhibition,[3]; at 100.0 µM,99% (active)
same,growth inhibition,[4]; at 1.2 µM,-20%
same,growth inhibition,[4]; at 3.7 µM,-3%
same,growth inhibition,[4]; [16],46%
same,growth inhibition,[4]; at 11.0 µM,12%
same,growth inhibition,[4]; at 33.0 µM,97% (active)
same,growth inhibition,[4]; [17],75% (active)
same,growth inhibition,[4]; at 50.0 µM,-24.6%
same,growth inhibition,[4]; at 100.0 µM,99% (active)
same,growth inhibition,[5]; at 1.2 µM,-19%
same,growth inhibition,[5]; at 3.7 µM,-8%
same,growth inhibition,[5]; [16],22%
same,growth inhibition,[5]; at 11.0 µM,-7%
same,growth inhibition,[5]; at 33.0 µM,98% (active)
same,growth inhibition,[5]; [17],97% (active)
same,growth inhibition,[5]; at 50.0 µM,-52.2%
same,growth inhibition,[5]; at 100.0 µM,98% (active)
same,growth inhibition,[6]; at 1.2 µM,-21%
same,growth inhibition,[6]; at 3.7 µM,-21%
same,growth inhibition,[6]; at 11.0 µM,-19%
same,growth inhibition,[6]; at 33.0 µM,97% (active)
same,growth inhibition,[6]; at 100.0 µM,98% (active)
same,growth inhibition,[7]; [16],55%
same,growth inhibition,[7]; [17],93% (active)
same,growth inhibition,[7]; at 50.0 µM,-18.5%
same,growth inhibition,[8]; at 1.2 µM,10%
same,growth inhibition,[8]; at 3.7 µM,5%
same,growth inhibition,[8]; at 11.0 µM,26%
same,growth inhibition,[8]; at 33.0 µM,98% (active)
same,growth inhibition,[8]; at 100.0 µM,99% (active)
same,growth inhibition,[9]; [16],12%
same,growth inhibition,[9]; [17],59%
same,growth inhibition,[9]; at 50.0 µM,10.6%
same,growth inhibition,[10]; at 1.2 µM,-9%
same,growth inhibition,[10]; at 3.7 µM,-11%
same,growth inhibition,[10]; [16],28%
same,growth inhibition,[10]; at 11.0 µM,5%
same,growth inhibition,[10]; at 33.0 µM,98% (active)
same,growth inhibition,[10]; [17],97% (active)
same,growth inhibition,[10]; at 50.0 µM,-43.2%
same,growth inhibition,[10]; at 100.0 µM,99% (active)
same,growth inhibition,[11]; at 1.2 µM,-63%
same,growth inhibition,[11]; at 3.7 µM,-43%
same,growth inhibition,[11]; at 11.0 µM,37%
same,growth inhibition,[11]; at 33.0 µM,46%
same,growth inhibition,[11]; at 100.0 µM,88% (active)
same,growth inhibition,[12]; at 1.2 µM,12%
same,growth inhibition,[12]; at 3.7 µM,-8%
same,growth inhibition,[12]; at 11.0 µM,3%
same,growth inhibition,[12]; at 33.0 µM,98% (active)
same,growth inhibition,[12]; at 100.0 µM,99% (active)
same,growth inhibition,[13]; at 1.2 µM,-7%
same,growth inhibition,[13]; at 3.7 µM,16%
same,growth inhibition,[13]; at 11.0 µM,36%
same,growth inhibition,[13]; at 33.0 µM,98% (active)
same,growth inhibition,[13]; at 100.0 µM,99% (active)
same,growth inhibition,[14]; [16],69%
same,growth inhibition,[14]; [17],87% (active)
same,growth inhibition,[14]; at 50.0 µM,89.3% (active)
same,growth inhibition,[15]; at 1.2 µM,-25%
same,growth inhibition,[15]; at 3.7 µM,-7%
same,growth inhibition,[15]; at 11.0 µM,4%
same,growth inhibition,[15]; at 33.0 µM,98% (active)
same,growth inhibition,[15]; at 100.0 µM,99% (active)
COc1cc(NCCCCCNC(C)C)c2ncccc2c1Cl,growth inhibition,[1]; at 1.2 µM,-2%
same,growth inhibition,[1]; at 3.7 µM,3%
same,growth inhibition,[1]; at 11.0 µM,1%
same,growth inhibition,[1]; at 33.0 µM,2%
same,growth inhibition,[1]; at 100.0 µM,-8%
same,growth inhibition,[2]; at 1.2 µM,1%
same,growth inhibition,[2]; at 3.7 µM,-1%
same,growth inhibition,[2]; at 11.0 µM,1%
same,growth inhibition,[2]; at 33.0 µM,9%
same,growth inhibition,[2]; at 100.0 µM,13%
same,growth inhibition,[3]; at 1.2 µM,-5%
same,growth inhibition,[3]; at 3.7 µM,-3%
same,growth inhibition,[3]; at 11.0 µM,1%
same,growth inhibition,[3]; at 33.0 µM,3%
same,growth inhibition,[3]; at 100.0 µM,33%
same,growth inhibition,[4]; at 1.2 µM,-1%
same,growth inhibition,[4]; at 3.7 µM,2%
same,growth inhibition,[4]; [16],8%
same,growth inhibition,[4]; at 11.0 µM,4%
same,growth inhibition,[4]; at 33.0 µM,7%
same,growth inhibition,[4]; [17],12%
same,growth inhibition,[4]; at 50.0 µM,49.7%
same,growth inhibition,[4]; at 100.0 µM,24%
same,growth inhibition,[5]; at 1.2 µM,-1%
same,growth inhibition,[5]; at 3.7 µM,2%
same,growth inhibition,[5]; [16],-3%
same,growth inhibition,[5]; at 11.0 µM,3%
same,growth inhibition,[5]; at 33.0 µM,4%
same,growth inhibition,[5]; [17],13%
same,growth inhibition,[5]; at 50.0 µM,6.65%
same,growth inhibition,[5]; at 100.0 µM,10%
same,growth inhibition,[6]; at 1.2 µM,0%
same,growth inhibition,[6]; at 3.7 µM,5%
same,growth inhibition,[6]; at 11.0 µM,15%
same,growth inhibition,[6]; at 33.0 µM,24%
same,growth inhibition,[6]; at 100.0 µM,24%
same,growth inhibition,[7]; [16],5%
same,growth inhibition,[7]; [17],28%
same,growth inhibition,[7]; at 50.0 µM,52.5%
same,growth inhibition,[8]; at 1.2 µM,0%
same,growth inhibition,[8]; at 3.7 µM,-6%
same,growth inhibition,[8]; at 11.0 µM,6%
same,growth inhibition,[8]; at 33.0 µM,14%
same,growth inhibition,[8]; at 100.0 µM,36%
same,growth inhibition,[9]; [16],8%
same,growth inhibition,[9]; [17],41%
same,growth inhibition,[9]; at 50.0 µM,26.8%
same,growth inhibition,[10]; at 1.2 µM,-2%
same,growth inhibition,[10]; at 3.7 µM,-1%
same,growth inhibition,[10]; [16],6%
same,growth inhibition,[10]; at 11.0 µM,3%
same,growth inhibition,[10]; at 33.0 µM,11%
same,growth inhibition,[10]; [17],38%
same,growth inhibition,[10]; at 50.0 µM,36.5%
same,growth inhibition,[10]; at 100.0 µM,25%
same,growth inhibition,[11]; at 1.2 µM,-2%
same,growth inhibition,[11]; at 3.7 µM,-1%
same,growth inhibition,[11]; at 11.0 µM,0%
same,growth inhibition,[11]; at 33.0 µM,7%
same,growth inhibition,[11]; at 100.0 µM,6%
